DAX1 inh-1: inhibitors of human orphan nuclear receptor DAX1 (NR0B1) | P51843 | HEK293 Gal4-DAX1 luciferase reporter, luminescence | inhibition, % at 6.75 µM | actives 0.99% (n = 340,000) | AID 504766;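 active means inhibition above the mean over all tested compounds plus 3 SD, cut at about 4.2% in these data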;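 further: inhibition shows as a rise in luminescence from relieved DAX1 repression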
Target sequence (P51843 207-470 limits assumed): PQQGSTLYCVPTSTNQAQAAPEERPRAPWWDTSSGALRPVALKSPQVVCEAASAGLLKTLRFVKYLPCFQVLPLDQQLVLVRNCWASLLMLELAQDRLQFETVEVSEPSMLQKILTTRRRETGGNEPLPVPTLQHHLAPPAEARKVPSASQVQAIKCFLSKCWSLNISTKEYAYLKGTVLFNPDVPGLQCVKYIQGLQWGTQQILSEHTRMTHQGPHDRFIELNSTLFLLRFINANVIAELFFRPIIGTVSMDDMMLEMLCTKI
DAX1 inh-2: DAX1 (NR0B1) inhibition, primary screen; HEK293T StAR-luciferase reporter, SF-1/DAX-1 repression relief; inhibition, % at 6.8 µM; actives 1.1% (n = 370,000);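 active means inhibition above the mean over all tested compounds plus 3 SD, cut at about 3.6% in these data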;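 further: higher inhibition means more luminescence from relief of DAX-1 repression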
hgDAF-12 ag: hgDAF-12 agonism, primary luciferase screen | HEK293 GAL4-hgDAF12 UAS-luciferase reporter, agonist luminescence; normalized to butyrate control | activation, % at 6.8 µM | actives 1.8% (n = 370,000) | AID 687014;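 active means activation above a cutoff set at the mean of all screened compounds plus 3 SD, cut at about 10% in these data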
hcDAF-12 act: activators of H. contortus DAF-12 nuclear receptor. actives 1.4% (n = 370,000). HEK293 hcDAF-12 lit1-tk-luc reporter, luminescence; 0% DMSO, 100% Δ7-dafachronic acid. AID 652067. activation, % at 6.8 µM;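 active means activation above the mean of all tested compounds plus 3 SD, cut at about 5.5% in these data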
ssDAF12 agonist: activators of S. stercoralis DAF-12 nuclear receptor. actives 1% (n = 370,000). activation, % at 6.8 µM. HEK293 ssDAF-12/GRIP1 lit1-tk-luc reporter, luminescence; % of 3 µM dafachronic acid response;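 active means activation above the mean over all tested compounds plus 3 SD, cut at about 0.9% in these data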
LXR ag: LXR-beta agonism as hcDAF-12 counter-screen. AID 743027. HEK293 Gal4-LXR tk-luc reporter, luminescence, 24 h; normalized: DMSO 0%, positive control 100%. activation, % at 6.8 µM. shares compounds with hcDAF-12 act. 3,400 tested, under 10 active;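 active means mean percent activation of the reporter above a cutoff set as the average over tested compounds plus their standard deviation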
hcDAF12 conf: hcDAF-12 agonism, confirmation assay. shares compounds with hcDAF-12 act. AID 743032. HEK293 hcDAF-12 lit1-tk-luc reporter, luminescence; % of Δ7-dafachronic acid response. activation, % at 6.8 µM. actives 61% (n = 3,400);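 active means mean activation across triplicate tests above the threshold derived from the earlier primary screen, cut at about 5.5% in these data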
Hits are given with their value. Shown are actives, neighbours in structure and some others; about 4.1% of the full set was active somewhere.

For COc1ccc2nc(SCC(=O)NC3CCCC3)c(C)cc2c1 the results were DAX1 inh-1 inactive, DAX1 inh-2 inactive, hgDAF-12 ag inactive, hcDAF-12 act inactive and ssDAF12 agonist inactive.
For CCc1nc2oc3ccccc3c(=O)c2c(=O)n1-c1ccccc1 the results were DAX1 inh-1 inactive, DAX1 inh-2 inactive, hgDAF-12 ag 12.7, hcDAF-12 act 8.8, ssDAF12 agonist 1.2, LXR ag inactive and hcDAF12 conf 8.7.
For CC(C)(C)C(=O)CN1C(=O)NC2(CCOc3ccccc32)C1=O (stereo not given) the results were DAX1 inh-1 inactive, DAX1 inh-2 3.7, hgDAF-12 ag inactive, hcDAF-12 act 8.0, ssDAF12 agonist inactive, LXR ag inactive and hcDAF12 conf inactive.
`Cc1nc2nc(-c3ccco3)nn2c(C)c1Cl` gave DAX1 inh-1 inactive, DAX1 inh-2 inactive, hgDAF-12 ag inactive, hcDAF-12 act 6.8, ssDAF12 agonist inactive, LXR ag inactive and hcDAF12 conf inactive.
Screening Clc1ccc(/C=C/c2nc3ccccc3[nH]2)c(Cl)c1 returned DAX1 inh-1 inactive, DAX1 inh-2 inactive, hgDAF-12 ag inactive, hcDAF-12 act 12, ssDAF12 agonist 1.2, LXR ag inactive and hcDAF12 conf 17.
For CC(=O)n1nc(-c2ccccc2)cc1-c1ccccc1 the results were DAX1 inh-1 4.6, DAX1 inh-2 inactive, hgDAF-12 ag 12, hcDAF-12 act 14, ssDAF12 agonist 1.6, LXR ag inactive and hcDAF12 conf 16.
Screening O=C(CSc1nnc(-c2ccc(O)cc2)o1)N1CCOCC1 returned DAX1 inh-1 inactive, DAX1 inh-2 inactive, hgDAF-12 ag inactive, hcDAF-12 act inactive and ssDAF12 agonist inactive.
Screening COC(=O)c1ccccc1NC(=O)CN(c1c(C)cccc1C)S(C)(=O)=O returned DAX1 inh-1 inactive, DAX1 inh-2 inactive, hgDAF-12 ag 11.4, hcDAF-12 act 18.3, ssDAF12 agonist 1.0, LXR ag inactive and hcDAF12 conf inactive.
Screening CC(=O)c1ccc2noc(-c3ccc(Cl)cc3)c2c1 returned DAX1 inh-1 inactive, DAX1 inh-2 inactive, hgDAF-12 ag inactive, hcDAF-12 act inactive and ssDAF12 agonist inactive.
`Cc1cc(C)cc(NC(=O)c2ccc(CSc3nnc(C)s3)cc2)c1` gave DAX1 inh-1 inactive, DAX1 inh-2 inactive, hgDAF-12 ag inactive, hcDAF-12 act inactive and ssDAF12 agonist inactive.
Screening CC(COc1ccc(CC#N)cc1)CN1CCC(C(O)(c2ccccc2)c2ccccc2)CC1 (stereo not given) returned DAX1 inh-2 inactive, hgDAF-12 ag inactive, hcDAF-12 act inactive and ssDAF12 agonist inactive.
Screening COC(=O)c1ccc(Cn2ccc3ccc(-c4ccc5ccn(C(=O)c6ccccc6)c5c4)cc32)cc1 returned DAX1 inh-2 inactive, hgDAF-12 ag inactive, hcDAF-12 act inactive and ssDAF12 agonist inactive.
`O=C(CNc1ccccc1C(=O)O)c1ccccc1` gave DAX1 inh-1 inactive, DAX1 inh-2 inactive, hgDAF-12 ag inactive, hcDAF-12 act 7.7, ssDAF12 agonist inactive, LXR ag inactive and hcDAF12 conf inactive.
Cc1cccc2sc(NS(=O)(=O)c3ccccc3)nc12 was read as DAX1 inh-1 inactive, DAX1 inh-2 inactive, hgDAF-12 ag inactive, hcDAF-12 act 12, ssDAF12 agonist inactive, LXR ag inactive and hcDAF12 conf inactive.
COc1ccc(-n2c(SCC(=O)Nc3ccccc3-c3ccccc3)nnc2-c2ccccc2)cc1 was read as DAX1 inh-2 inactive, hgDAF-12 ag inactive, hcDAF-12 act inactive and ssDAF12 agonist inactive.
O=C1/C(=C/c2cccc(F)c2)CSc2sccc21 was read as DAX1 inh-1 inactive, DAX1 inh-2 inactive, hgDAF-12 ag inactive, hcDAF-12 act inactive and ssDAF12 agonist inactive.
For O=C(COC(=O)CN1C(=O)C2CCCCC2C1=O)Nc1ccc(S(=O)(=O)N2CCOCC2)cc1 (stereo not given) the results were DAX1 inh-1 inactive, DAX1 inh-2 inactive, hgDAF-12 ag inactive, hcDAF-12 act 8.9, ssDAF12 agonist 1.5, LXR ag inactive and hcDAF12 conf inactive.
Nc1nc(=O)n(C2OC(CO)C(O)C2O)cc1F (stereo not given) was read as DAX1 inh-2 inactive, hgDAF-12 ag inactive, hcDAF-12 act inactive and ssDAF12 agonist inactive.

High-throughput results: PubChem BioAssay, The Scripps Research Institute Molecular Screening Center
